From PubChem BioAssay (NCATS)
Records with an inconclusive call do not appear. The source made the active and inactive calls. Calls come from the whole dose curve; as a rule, active = well fitted cell-killing curve with a large enough effect; inconclusive = small, poorly fitted or top-dose-only effect, or effect the other way; inactive = flat fitted curve, though single readings scatter.

How the values were obtained:
Experiment in all cases: Primary qHTS to identify gynecologic anti-cancer compounds using libraries of approved drugs and bioactive compounds (AID 1345084); note: nearly all actives have a fitted effect of over 55% in size
CAOV3 = settings: Gynecologic cancer cell panel viability, ATPlite luminescence, 48 h; series mostly up to 57.5 µM
Summary of the method: (§1)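 Five-point cytotoxicity, 48 h drug exposure at 37 C, 5% CO2, on cells seeded 16 h beforehand. ATP content read by ATPlite luminescence.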

CASKI = settings: Gynecologic cancer cell panel viability, ATPlite luminescence, 48 h; series mostly up to 57.5 µM
Summary of the method: as §1

Es-2 = settings: Gynecologic cancer cell panel viability, ATPlite luminescence, 48 h; series mostly up to 57.5 µM
Summary of the method: as §1

HeLa = settings: Gynecologic cancer cell panel viability, ATPlite luminescence, 48 h; series mostly up to 57.5 µM
Summary of the method: as §1

Hek293T = settings: Gynecologic cancer cell panel viability, ATPlite luminescence, 48 h, control line for the selectivity index; series mostly up to 57.5 µM
Summary of the method: as §1

JEG-3 = settings: Gynecologic cancer cell panel viability, ATPlite luminescence, 48 h; series mostly up to 57.5 µM
Summary of the method: as §1

OV90 = settings: Gynecologic cancer cell panel viability, ATPlite luminescence, 48 h; series mostly up to 57.5 µM
Summary of the method: as §1

PA-1 = settings: Gynecologic cancer cell panel viability, ATPlite luminescence, 48 h; series mostly up to 57.5 µM
Summary of the method: as §1

SKOV3 = settings: Gynecologic cancer cell panel viability, ATPlite luminescence, 48 h; series mostly up to 57.5 µM
Summary of the method: as §1

Tov-21-G = settings: Gynecologic cancer cell panel viability, ATPlite luminescence, 48 h; series mostly up to 57.5 µM
Summary of the method: as §1

Tov112D = settings: Gynecologic cancer cell panel viability, ATPlite luminescence, 48 h; series mostly up to 57.5 µM
Summary of the method: as §1
% is set by controls: 0 for no effect and ±100 for the full control effect.

COc1ccccc1[C@@H]1C2=C(CC(C)(C)CC2=O)Nc2n[nH]c(C(F)(F)F)c21
inactive: Potency (CAOV3) | Potency (CASKI) | Potency (Es-2) | Potency (HeLa) | Potency (Hek293T) | Potency (JEG-3) | Potency (OV90) | Potency (PA-1) | Potency (SKOV3) | Potency (Tov-21-G) | Potency (Tov112D)

CC(=O)OC1C(O)CC(O[C@@H]2O[C@H](CO)[C@@H](O)[C@H](O)[C@H]2O)C2CCC3C(=O)OC(c4ccoc4)CC3(C)C21 (some centres undefined)
inactive: Potency (CAOV3) | Potency (CASKI) | Potency (Es-2) | Potency (HeLa) | Potency (Hek293T) | Potency (JEG-3) | Potency (OV90) | Potency (PA-1) | Potency (SKOV3) | Potency (Tov-21-G) | Potency (Tov112D)

CC(=O)OC[C@@]12[C@@H](OC(C)=O)C[C@@H](C)[C@](C)([C@@H]3C[C@H]4C=CO[C@H]4O3)[C@H]1CCC[C@]21CO1
inactive: Potency (CAOV3) | Potency (CASKI) | Potency (Es-2) | Potency (HeLa) | Potency (Hek293T) | Potency (JEG-3) | Potency (OV90) | Potency (PA-1) | Potency (SKOV3) | Potency (Tov-21-G) | Potency (Tov112D)

Cn1c(=O)c2nc(/C=C/c3cccc(Cl)c3)n(C)c2n(C)c1=O
inactive: Potency (CAOV3) | Potency (CASKI) | Potency (Es-2) | Potency (HeLa) | Potency (Hek293T) | Potency (JEG-3) | Potency (OV90) | Potency (PA-1) | Potency (SKOV3) | Potency (Tov-21-G) | Potency (Tov112D)

COc1cccc(-c2ccc([C@@H](Oc3cc(-c4ccc(C[C@H](N)C(=O)O)cc4)nc(N)n3)C(F)(F)F)cc2)c1
inactive: Potency (CAOV3) | Potency (CASKI) | Potency (Es-2) | Potency (HeLa) | Potency (Hek293T) | Potency (JEG-3) | Potency (OV90) | Potency (PA-1) | Potency (SKOV3) | Potency (Tov-21-G) | Potency (Tov112D)

CC1(C)CCC(C)(C)c2cc3c(cc21)Sc1ccccc1N=C3c1ccc(C(=O)O)cc1
inactive: Potency (CAOV3) | Potency (CASKI) | Potency (Es-2) | Potency (HeLa) | Potency (Hek293T) | Potency (JEG-3) | Potency (OV90) | Potency (PA-1) | Potency (SKOV3) | Potency (Tov-21-G) | Potency (Tov112D)

CC(C)(O)C1CCC2(C)C3C(O)C4C(C13)C42CO (centres undefined)
inactive: Potency (CAOV3) | Potency (CASKI) | Potency (Es-2) | Potency (HeLa) | Potency (Hek293T) | Potency (JEG-3) | Potency (OV90) | Potency (PA-1) | Potency (SKOV3) | Potency (Tov-21-G) | Potency (Tov112D)

Cc1ncc([N+](=O)[O-])n1CC(O)CN1CCOCC1 (centres undefined)
inactive: Potency (CAOV3) | Potency (CASKI) | Potency (Es-2) | Potency (HeLa) | Potency (Hek293T) | Potency (JEG-3) | Potency (OV90) | Potency (PA-1) | Potency (SKOV3) | Potency (Tov-21-G) | Potency (Tov112D)

CC1CCC2C(C(=O)O)=CC3CC(C)(C)CC132 (centres undefined)
inactive: Potency (CAOV3) | Potency (CASKI) | Potency (Es-2) | Potency (HeLa) | Potency (Hek293T) | Potency (JEG-3) | Potency (OV90) | Potency (PA-1) | Potency (SKOV3) | Potency (Tov-21-G) | Potency (Tov112D)

COC1=Cc2c(nc3n(c2=O)C(C)C(=O)NC3(O)C(C)C)OC=C1 (centres undefined)
inactive: Potency (CAOV3) | Potency (CASKI) | Potency (Es-2) | Potency (HeLa) | Potency (Hek293T) | Potency (JEG-3) | Potency (OV90) | Potency (PA-1) | Potency (SKOV3) | Potency (Tov-21-G) | Potency (Tov112D)

Nc1nonc1C(=Nc1ccc(F)c(Cl)c1)NO
inactive: Potency (CAOV3) | Potency (CASKI) | Potency (Es-2) | Potency (HeLa) | Potency (Hek293T) | Potency (JEG-3) | Potency (OV90) | Potency (PA-1) | Potency (SKOV3) | Potency (Tov-21-G) | Potency (Tov112D)

CC(=O)N[C@H]1[C@H](O[C@H]2CC[C@@]3(C)C(CC[C@]4(C)C3CC=C3C5CC(C)(C)CC[C@]5(C(=O)O)[C@H](O[C@@H]5O[C@H](CO)[C@@H](O)[C@H](O)[C@H]5O)C[C@]34C)C2(C)C)O[C@H](CO[C@@H]2OC[C@H](O)[C@H](O)[C@H]2O[C@@H]2OC[C@@H](O)[C@H](O)[C@H]2O)[C@@H](O)[C@@H]1O (some centres undefined)
inactive: activity change, negative = cytotoxicity (CAOV3) 4.01% [at 11.6 µM] | activity change, negative = cytotoxicity (CASKI) -4.68% [at 11.6 µM] | activity change, negative = cytotoxicity (Es-2) -1.11% [at 11.6 µM] | activity change, negative = cytotoxicity (HeLa) 15.9% [at 11.6 µM] | activity change, negative = cytotoxicity (Hek293T) -2.94% [at 11.6 µM] | activity change, negative = cytotoxicity (JEG-3) -2.88% [at 11.6 µM] | activity change, negative = cytotoxicity (OV90) -0.313% [at 11.6 µM] | activity change, negative = cytotoxicity (PA-1) -6.75% [at 11.6 µM] | activity change, negative = cytotoxicity (SKOV3) 13% [at 11.6 µM] | activity change, negative = cytotoxicity (Tov-21-G) 0.549% [at 11.6 µM] | activity change, negative = cytotoxicity (Tov112D) 6.55% [at 11.6 µM]

C[C@@H]1O[C@@H](O[C@H]2[C@H](O[C@H]3[C@H](O[C@H]4CC[C@@]5(C)C(CC[C@]6(C)C5CC=C5[C@@H]7CC(C)(C(=O)O)C[C@@H](O)[C@]7(C)CC[C@]56C)[C@@]4(C)CO)O[C@H](C(=O)O)[C@@H](O)[C@@H]3O)O[C@H](CO)[C@H](O)[C@@H]2O)[C@H](O)[C@H](O)[C@H]1O (some centres undefined)
inactive: activity change, negative = cytotoxicity (CAOV3) 15.7% [at 11.6 µM] | activity change, negative = cytotoxicity (CASKI) 2.76% [at 11.6 µM] | activity change, negative = cytotoxicity (Es-2) 6.95% [at 11.6 µM] | activity change, negative = cytotoxicity (HeLa) 4.42% [at 11.6 µM] | activity change, negative = cytotoxicity (Hek293T) -2.11% [at 11.6 µM] | activity change, negative = cytotoxicity (JEG-3) -9.71% [at 11.6 µM] | activity change, negative = cytotoxicity (OV90) 0.848% [at 11.6 µM] | activity change, negative = cytotoxicity (PA-1) 3.43% [at 11.6 µM] | activity change, negative = cytotoxicity (SKOV3) 5.26% [at 11.6 µM] | activity change, negative = cytotoxicity (Tov-21-G) 6.81% [at 11.6 µM] | activity change, negative = cytotoxicity (Tov112D) 9.62% [at 11.6 µM]

Cn1ccnc1CCOC(c1cc2nccc(C(=O)O)c2[nH]1)c1ccccc1Cl (centres undefined)
inactive: Potency (CAOV3) | Potency (CASKI) | Potency (Es-2) | Potency (HeLa) | Potency (Hek293T) | Potency (JEG-3) | Potency (OV90) | Potency (PA-1) | Potency (SKOV3) | Potency (Tov-21-G) | Potency (Tov112D)
